Reference: PubChem BioAssay (EPA / NIEHS)
Where “and” joins values, the source holds several entries; their conditions need not be identical. Equal values may be shown once. Inconclusive results are not listed. Calls of active or inactive are those of the source. Rule for the calls: active = hit-call score of the fitted dose curve at least 0.9, where 1 is the maximum; inconclusive = response in the unintended direction; inactive = score below 0.9.

These molecules were tested against Peroxisome proliferator-activated receptor gamma (Homo sapiens) (UniProt P37231) (assay: OT_PPARg_PPARgSRC1_0480: Odyssey Thera (OT) 8-hour Protein-Complementation Assay for Peroxisome Proliferator-activated Receptor Gamma / SRC-1 Co-activator (AID 2283387);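 note: nuclear to cytoplasmic split Venus YFP fluorescence ratio reporting PPARg SRC-1 interaction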).
Procedure: OT_PPARg_PPARgSRC1_0480 is a cell-based assay that uses HEK293T, a human kidney cell line, with measurements taken at 8 hours after chemical dosing in a 384-well plate.OT_PPARg_PPARgSRC1_0480 is one of one assay component(s) measured or calculated from the OT_PPARg_PPARgSRC1_0480 assay. It is designed to make measurements of protein fragment complementation, a form of binding reporter, as detected with fluorescence intensity signals by Protein-fragment Complementation technology.Data from the assay component OT_PPARg_PPARgSRC1_0480 was analyzed into 1 assay endpoint. This assay endpoint, OT_PPARg_PPARgSRC1_0480, was analyzed in the positive analysis fitting direction relative to DMSO as the negative control and baseline of activity. Using a type of binding reporter, measures of receptor for gain-of-signal activity can be used to understand the binding at the pathway-level as they relate to the gene PPARG. Furthermore, this assay endpoint can be referred to as a primary readout, because the performed assay has only produced 1 assay endpoint. To generalize the intended target to other relatable targets, this assay endpoint is annotated to the nuclear receptor intended target family, where the subfamily is non-steroidal.
The OT PPARg/SRC-1 assay assessed receptor-chemical interactions using a rapidly maturing, intensely fluorescent mutant of YFP known as Venus, rationally dissected into two separate fragments. The fragments were obtained as follows: first, fragments coding for YFP1 and YFP2 (corresponding to amino acid residues 1-158 and 159-239 of the full length YFP, respectively) were generated by oligonucleotide synthesis (Blue Heron Biotechnology), and then PCR mutagenesis was used to generate the mutant fragments IFP1 and IFP2. Fusion constructs were transfected into HEK293T cells with a (Gly4Ser)2 linker between the PPARg/SRC-1 and YFP fragment genes to facilitate complementation when interacting proteins bring fragments into close proximity. The construct is transiently transfected in HEK293T cells 48 hours prior to treatment with test compounds. Cells are seeded into optical quality 384-well poly-D-lysine coated plates in MEM alpha medium (Invitrogen) supplemented with 10 percent FBS (Gemini Bio-Products) 1 percent penicillin and 1 percent streptomycin, and grown in 37C incubator equilibrated to 5 percent CO2. Cells are allowed to adhere for 24 hours prior to treatment with compounds of interest or controls for 8 hours. Cells are fixed in 4 percent formaldehyde and stained with Draq5 (BioStatus) to identify cells and subcellular compartment boundaries prior to signal detection. 8 Images per well were acquired on an Evotec Opera at 2 wavelengths (488 and 635nm), and the ratio of fluorescence in the nucleus relative to fluorescence in the cytoplasm (N/C Ratio) in the 488nm channel was calculated for a minimum of 350 cells per image.

Sequence of Peroxisome proliferator-activated receptor gamma (Homo sapiens) (P37231 whole entry, looked up, the tested form may be a part): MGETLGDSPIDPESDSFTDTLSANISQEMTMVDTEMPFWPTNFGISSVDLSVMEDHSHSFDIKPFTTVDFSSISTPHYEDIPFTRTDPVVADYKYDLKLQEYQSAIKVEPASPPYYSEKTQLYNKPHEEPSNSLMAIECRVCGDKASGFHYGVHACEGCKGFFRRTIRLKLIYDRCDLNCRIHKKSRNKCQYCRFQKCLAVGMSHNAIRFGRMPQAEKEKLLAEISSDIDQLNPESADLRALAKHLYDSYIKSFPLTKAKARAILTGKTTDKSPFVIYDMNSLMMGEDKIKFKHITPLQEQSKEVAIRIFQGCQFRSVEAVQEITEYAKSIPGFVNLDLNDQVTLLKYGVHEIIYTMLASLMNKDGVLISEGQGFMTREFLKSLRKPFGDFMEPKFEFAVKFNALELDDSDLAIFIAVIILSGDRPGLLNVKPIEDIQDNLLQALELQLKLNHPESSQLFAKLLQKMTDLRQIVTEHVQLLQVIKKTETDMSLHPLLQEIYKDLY

Row | Compound | outcome | AC50
1 | CCCCCCC(CCCCCCCCCCC(=O)OCC(COC(C)=O)OC(C)=O)OC(C)=O (stereo not given) | inactive | –
2 | O=NO | inactive | –
3 | OCC(CO)n1cnc(-c2ccc(F)cc2)c1-c1ccnc(Oc2ccccc2)n1 | inactive | –
4 | COC(=O)CCC(=O)OC | inactive | –
5 | CC(C)c1cccc(C(C)C)c1 | inactive | –
6 | Cc1occc(=O)c1O | inactive | –
7 | S=c1[nH]c2ccccc2s1 | inactive | –
8 | O=C1CCCCC1 | inactive | –
9 | CCCCC(CC)COP(=O)(OCC(CC)CCCC)OCC(CC)CCCC (stereo not given) | inactive | –
10 | CS(=O)(=O)c1ccc([C@@H](C[C@H]2CCC(=O)C2)C(=O)Nc2cnccn2)cc1Cl | inactive | –
11 | CCCCCCCCCCCCCCCCO | inactive | –
12 | Oc1ccccc1O | inactive | –
13 | Oc1ccc(O)cc1 | inactive | –
14 | O=Cc1ccccc1C=O | inactive | –
15 | C/C=C/c1ccc(OC)cc1 | inactive | –
16 | O=C(N[C@@H](c1ccccc1)[C@@H]1CCCCN1)c1cccc(C(F)(F)F)c1Cl | inactive | –
17 | O=C1c2c(O)cccc2Cc2cccc(O)c21 | inactive | –
18 | NCCOCCOCCN | inactive | –
19 | CC(COCC(C)OC(=O)c1ccccc1)OC(=O)c1ccccc1 (stereo not given) | inactive | –
20 | CC1(C)C(=O)NC(=O)N1CO | inactive | –

Row | Compound | outcome | AC50
21 | CCCC(=O)O | inactive | –
22 | NC1CCCCC1 | inactive | –
23 | CC(=O)OC1CC(C)OC(C)O1 (stereo not given) | inactive | –
24 | NC(=Nc1ccccc1)Nc1ccccc1 | inactive | –
25 | O=C(O)CN(CC(=O)O)CC(=O)O | inactive | –
26 | CCCCOC(=O)CCCCC(=O)OCCCC | inactive | –
27 | O=C(O)c1[nH]n(-c2ccc(S(=O)(=O)O)cc2)c(=O)c1N=Nc1ccc(S(=O)(=O)O)cc1 | inactive | –
28 | CCCCC(CC)CO (stereo not given) | inactive | –
29 | COc1ccc(C(=O)Nc2nc3ccccc3c(NCc3ccccc3)c2C#N)cc1 | inactive | –
30 | N[C@@H](Cc1c[nH]c2ccccc12)C(=O)O | inactive | –
31 | Cc1cc(SC2=C(O)C[C@@](CCc3ccc(N)cc3)(C(C)C)OC2=O)c(C(C)(C)C)cc1CO | inactive | –
32 | CCCCCCCC(=O)OC | inactive | –
33 | CC(=O)OCC(COC(C)=O)OC(C)=O | inactive | –
34 | CCc1nc(N)nc(N)c1-c1ccc(Cl)cc1 | inactive | –
35 | COC(=O)[C@H]1[C@H]2C[C@@H]3c4[nH]c5cc(OC)ccc5c4CCN3C[C@H]2C[C@@H](OC(=O)c2cc(OC)c(OC)c(OC)c2)[C@@H]1OC | – | 11.4 µM (active) and 58 µM (active)
36 | CC1=C(C)S(=O)(=O)CCS1(=O)=O | inactive | –
37 | CC(=O)S[C@H](C(=O)N[C@H]1Cc2ccccc2[C@H]2CCC[C@@H](C(=O)O)N2C1=O)C(C)C | inactive | –
38 | O=C(O)c1cccnc1 | inactive | –
39 | O=C(Oc1ccccc1)c1cccc(C(=O)Oc2ccccc2)c1 | inactive | –
40 | CCOCCOCCO | inactive | –
